± gives the standard deviation of the averaged measurements.
Experiments:
Details in all cases: concentration: 10 µM; 24 h
HCC1569 [1] = test: cell number relative to DMSO (% of DMSO); higher = more cells (less growth inhibition / toxicity)
In short: (§1)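 Cells were seeded at 800 per well in 384-well plates with RPMI containing 10% FBS; both HCC1569 and TDF lines were used. Compounds were added at 10 µM for 24 h at 37 °C, in triplicate, before fixation in 3.7% formaldehyde and staining with a rabbit anti-H1.0 antibody, an AlexaFluor 647 secondary and DAPI. H1.0 nuclear intensity or cell number is reported as percent of the plate control using the median of replicates, and HCC1569 values were smoothed for positional effects.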

TDF [2] = test: as above
In short: as §1

TDF [3] = test: H1.0 immunofluorescence intensity relative to DMSO (% of DMSO); higher = stronger H1.0 induction, active = 120 or more
In short: as §1

HCC1569 [4] = test: H1.0 immunofluorescence intensity relative to DMSO (% of DMSO); higher = stronger H1.0 induction, active = 140 or more
In short: as §1
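Wherever H1.0 immunofluorescence intensity relative to DMSO is given: TDF is a line of transformed human dermal fibroblasts of mesenchymal origin.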
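Wherever cell number relative to DMSO is given: TDF denotes transformed human dermal fibroblasts of mesenchymal origin.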

SMILES | cell number (HCC1569 [1]) | cell number (TDF [2]) | H1.0 immunofluorescence intensity (TDF [3]) | H1.0 immunofluorescence intensity (HCC1569 [4])
CCCCCCCCC(=O)NCc1ccc(O)c(OC)c1 [N-Vanillylnonanamide] | 76.7 | 81.3 | 107 (inactive) | 160 (active)
COc1ccc2[nH]c3c(c2c1)CCNC3 [6-Methoxy-1,2,3,4-tetrahydro-9H-pyrido[3,4b] indole] | 106 | 100 | 108 (inactive) | 108 (inactive)
CCCCCCCCCCCCCCCCOCC(COP(=O)([O-])OCC[N+](C)(C)C)OC(C)=O (stereo unspecified) | 96 | 98.3 | 99.6 (inactive) | 102 (inactive)
NCC1(CC(=O)O)CCCCC1 [Gabapentin] | 104 ± 4.7 | 108 ± 6.5 | 94.7 (inactive) | 93.5 (inactive)
O=C(O)CCCc1ccc(N(CCCl)CCCl)cc1 [Chlorambucil] | 86.2 ± 2.5 | 85.1 ± 7.6 | 97.1 (inactive) | 98.4 (inactive)
Cl.O=C(CCCN1CCC2(CC1)C(=O)NCN2c1ccccc1)c1ccc(F)cc1 [Spiperone hydrochloride] | 105 | 87.3 | 116 (inactive) | 99.6 (inactive)
NCC(CC(=O)O)c1ccc(Cl)cc1 (racemic) | 99.3 | 112 | 94.3 (inactive) | 99.1 (inactive)
CSC(=S)NCc1c[nH]c2ccccc12 [Brassinin] | 100 | 90.8 | 97.9 (inactive) | 99.7 (inactive)
C1CCC(NC2CCCCC2)CC1 | 96.5 | 102 | 93.9 (inactive) | 100 (inactive)
CCC(C(=O)O)C1OC(C(C)C(O)C(C)C(=O)C(CC)C2OC3(C=CC(O)C4(CCC(C)(C5CCC(O)(CC)C(C)O5)O4)O3)C(C)CC2C)C(C)CC1C (stereo unspecified) [Narasin] | 67.3 | 84.4 | 112 (inactive) | 159 (active)
CC=C(C)C(=O)OC1C(C)=C2C(C1OC(=O)CCCCCCC)C(C)(OC(C)=O)CC(OC(=O)CCC)C1(O)C2OC(=O)C1(C)O (stereo unspecified) [Thapsigargin] | 62.4 | 44.2 | 130 (active) | 195 (active)
O=S1(=O)N(CCN2CC=C(c3c[nH]c4cc(F)ccc34)CC2)c2cccc3c2N1CCC3 | 101 | 107 | 95.4 (inactive) | 102 (inactive)
CN1C2CCC1CC(OC(=O)C(CO)c1ccccc1)C2 (stereo unspecified) [Hyoscyamine] | 102 | 98 | 97.8 (inactive) | 94.8 (inactive)
COc1ccc2c(c1)N1C(C=C(C)C)OOC(C)(C)CC3C1C2C(O)C1(O)C(=O)N2CCCC2C(=O)N31 (stereo unspecified) [Verruculogen] | 102 | 106 | 96.9 (inactive) | 98.1 (inactive)
OCC1CCCN2CCCCC12 (stereo unspecified) [Lupinine] | 109 | 104 | 96.3 (inactive) | 84.3 (inactive)
Br.CC(Cc1ccc(O)cc1)NCC(O)c1cc(O)cc(O)c1 (stereo unspecified) [Fenoterol hydrobromide] | 104 | 105 | 88.3 (inactive) | 112 (inactive)
COc1cccc2c1cc([N+](=O)[O-])c1c(C(=O)O)cc3c(c12)OCO3 [Aristolochic acid A] | 102 | 110 | 98.4 (inactive) | 91.2 (inactive)
CC1CCC2(NC1)OC1CC3C4CCC5CC(O)CCC5(C)C4CCC3(C)C1C2C (stereo unspecified) [Tomatidine] | 104 | 102 | 99.2 (inactive) | 83.5 (inactive)
Nc1ccncc1 [4-Aminopyridine] | 101 | 103 | 95.3 (inactive) | 88 (inactive)
CCn1cnc2c(Nc3cccc(Cl)c3)nc(NC3CCCCC3N)nc21.Cl (stereo unspecified) | 53 | 21.5 | 132 (active) | 101 (inactive)
CCCN1CC(CSC)CC2c3cccc4[nH]cc(c34)CC21.CS(=O)(=O)O (stereo unspecified) [Pergolide methanesulfonate] | 98.8 | 98.2 | 98.1 (inactive) | 94.4 (inactive)
CN[C@@H]1Cc2cccc3[nH]c(=O)n(c23)C1.O=C(O)C=CC(=O)O | 101 | 105 | 92.5 (inactive) | 89.2 (inactive)
C[N+]1(C)C2CCC1CC(OC(=O)C(CO)c1ccccc1)C2.O=[N+]([O-])[O-] (stereo unspecified) [Atropine methyl nitrate] | 101 | 113 | 94.9 (inactive) | 89.7 (inactive)
NC(CCP(=O)(O)O)C(=O)O (racemic) | 99.4 | 101 | 96.9 (inactive) | 91.1 (inactive)

— the supplement of paper PMC7156485
